Among the data in PubChem BioAssay AID624483 (NMMLSC, 2012) are fluorescence intensity values, retold here.

Hit rate of the full screen: of about 360,000 compounds, about 11,000 (3.1%) were called active. Not shown: some 2% with an inconclusive outcome. The full list was thinned out, with actives kept by preference. A number with no mark means an inactive call. Cut-off read from the data, not from the text of the source: active = fluorescence intensity above about 16000; inconclusive = no clear call, values can overlap the other calls; inactive = below that.

A short description of the assay: counter-screen for toxin protease inhibitors: compound fluorescence, primary screen, artefact control for toxin protease inhibitor project, biochemical, multiplex microsphere, HTS (AID 624483). The conditions noted are these: compound autofluorescence counterscreen, microsphere flow cytometry; stronger effect = higher value. Background: The purpose of a counterscreen is to sort out artefacts and off-target activity.
As to `COc1ccc(C(C(=O)NC2CCCC2)N(CCCO)C(=O)Cn2nnc(-c3ccc(C)o3)n2)cc1` (stereo unspecified), the fluorescence intensity is 5780.

Take `O=C(CSc1nnc(-c2cccnc2)n1CCc1ccccc1)NCc1ccccc1`: the fluorescence intensity was 2870.

Turning to `Cc1ccc(C(=O)N2CCCC2)c(F)c1F`, the fluorescence intensity is 24700 (active).

Consider `CCOC(=O)C1CCN(C(=O)Nc2ccc(Cl)cc2)CC1`, for which the fluorescence intensity was 2770.

Turning to `CCN(CC(=O)NC(C)C)C(=O)CCNC(=O)c1ccc(Cl)cc1`, the fluorescence intensity was 23900 (active).

With `O=S(=O)(N1CCOCC1)N1CCN(c2ccccc2F)CC1`, the fluorescence intensity was 6290.

With `CCN(CC(=O)Nc1ccc(OC)cc1)C(=O)c1ccc(Cl)c(S(=O)(=O)N2CCCC2)c1`, the fluorescence intensity was 3470.

`Cc1cccc2sc(N(CCCN(C)C)C(=O)CCS(=O)(=O)c3ccccc3)nc12`: the fluorescence intensity was 32000 (active).

For the compound `Cc1nn(-c2ccccc2)c(C)c1NC(=O)CCl`, the fluorescence intensity was 2020.

On to `CCOc1ccc(N=Cc2c(O)n(-c3cccc(C)n3)c(=O)c3ccccc23)cc1`, for which the fluorescence intensity is 20300 (active).

With `O=C(Nc1cccc(C(=O)NC2CC2)c1)c1ccc(F)c(S(=O)(=O)N2CCOCC2)c1`, the fluorescence intensity was 6040.

Take `COc1cccc(C(=O)OCc2cc(=O)oc3c(C)c(C)ccc23)c1OC`: the fluorescence intensity was 5450.

In the case of `CC1CC(=NNC(=O)C2COc3ccccc3O2)CC(C)(C)C1` (stereo unspecified), the fluorescence intensity is 4030.

Regarding `Cc1c(C)c2c(OCC(=O)N[C@@H](C(=O)O)c3ccccc3)cc3c(c2oc1=O)CCC(C)(C)O3`, the fluorescence intensity is 6410.

Turning to `O=C(CC1CCCCC1)NCc1ccccc1`, the fluorescence intensity is 3670.

Consider `C=CCn1c(SCn2nnc3ccccc3c2=O)nnc1-c1ccc(Cl)cc1`, for which the fluorescence intensity was 15200.

Regarding `COCCNC(=O)CSc1nc2c(n1-c1ccccc1)CCCC2`, the fluorescence intensity is 3860.

In the case of `CCOC(=O)C1(CCOC)CCN(Cc2ccc(C(=O)OC)cc2)CC1`, the fluorescence intensity was 4510.

As for `Cc1cc(C)n(-c2c(F)c(F)c(COC(=O)c3ccccc3)c(F)c2F)n1`, the fluorescence intensity was 3060.

Regarding `C/C(=N/NC(=O)CCc1ccccc1)c1ccco1`, the fluorescence intensity is 2010.

As to `O=C(c1cc2nc(-c3ccccc3)cc(-c3ccccc3)n2n1)N1CCC2(CC1)OCCO2`, the fluorescence intensity is 2800.

For the compound `OC(c1ccc(Cl)cc1)c1ncc(-c2ccc(Cl)cc2)[nH]1` (stereo unspecified), the fluorescence intensity is 3850.

Regarding `CNC(=O)c1nnc(Cc2ccc(Cl)cc2)o1`, the fluorescence intensity was 4900.

For the compound `Cn1c(=O)c2c(nc(N/N=C/c3cccs3)n2Cc2ccc(Br)cc2)n(C)c1=O`, the fluorescence intensity was 2410.

`CC(C)(C)NC(=O)c1cc(NC(=O)c2ccco2)cc(NC(=O)c2ccco2)c1`: the fluorescence intensity is 3040.

On to `C=C(C)C(=O)O[C@H]1C/C(C)=C\C(=O)/C=C(\C)[C@H](O)[C@@H]2OC(=O)C(=C)[C@@H]21`, for which the fluorescence intensity is 2760.

Regarding `C[C@H]1Cn2cnc(C(=O)N[C@@H](Cc3c[nH]c4ccccc34)C(=O)OC(C)(C)C)c2C(=O)N1`, the fluorescence intensity was 3860.

Regarding `Cc1ccc(-c2noc(CC(c3ccccc3)c3ccccc3)n2)cc1`, the fluorescence intensity was 4240.

With `O=C(CSc1nnc(-c2ccc(NS(=O)(=O)c3ccccc3)cc2)o1)NCC1CCCO1` (stereo unspecified), the fluorescence intensity was 3540.

For the compound `COc1ccc(C2C(C#N)=C(N)Oc3cc(N)ccc32)cc1OC` (stereo unspecified), the fluorescence intensity was 23300 (active).

`COc1ccc(/C=N/Nc2nc(-c3ccc(C)cc3)c(C#N)c(=O)[nH]2)cc1`: the fluorescence intensity was 3690.

In the case of `Cc1ccc(/C=N/NC(=O)c2sccc2OCc2ccc(F)cc2)cc1`, the fluorescence intensity was 3080.

Regarding `Cc1nc(C)c(C(=O)Nc2ccc(C)c(F)c2)o1`, the fluorescence intensity was 20400 (active).

As to `COc1ccc(NC(=S)N2N=CCC2c2ccccc2)cc1` (stereo unspecified), the fluorescence intensity was 22400 (active).

Consider `CCN(CC)Cc1c(C(=O)OC)nnn1-c1nonc1N`, for which the fluorescence intensity is 2240.

For `CCCN1C(=O)C(NC(C)=O)c2cc(OC)ccc21` (stereo unspecified), the fluorescence intensity is 2550.

With `CC1(C)CC(=O)C/C(=N\NC(=O)c2cccs2)C1`, the fluorescence intensity is 2600.

Regarding `CCC(C)(C(=O)Nc1ccccc1C)N(C(=O)CNC(C)=O)c1ccc(C)cc1` (stereo unspecified), the fluorescence intensity was 2200.

On to `COc1ccc2oc(N)nc2c1`, for which the fluorescence intensity was 2890.

Turning to `CCOC(=O)[C@]12CCCC=C1N(Cc1ccc3c(c1)OCO3)C(=O)[C@H](CC(=O)NCc1cccs1)C2`, the fluorescence intensity was 4370.

`COc1ccc(C(C)(O)c2nc(-c3ccc(C)c(C)c3)cs2)cc1` (stereo unspecified): the fluorescence intensity is 3400.

For the compound `Cc1nnsc1S(=O)(=O)Cc1ccccc1Cl`, the fluorescence intensity was 22200 (active).

As to `COc1ccc([N+](=O)[O-])cc1N(CC(O)CN(CC(C)C)CC(C)C)S(=O)(=O)c1ccc(C)cc1` (stereo unspecified), the fluorescence intensity was 3790.

In the case of `O=C(c1c(F)cccc1F)N1CCN(S(=O)(=O)c2ccc3c(c2)OCCO3)CC1`, the fluorescence intensity is 4100.

Regarding `Cc1cc(/C=N/NC(N)=O)c(C)n1C1CCCCC1`, the fluorescence intensity was 5160.

On to `Cc1cccc(NC(=O)N(Cc2cc3cc(C)cc(C)c3[nH]c2=O)CC2COCCO2)c1` (stereo unspecified), for which the fluorescence intensity was 11500.

Consider `Cc1ccc(CN2C(=O)N/C(=C/c3cc(C)n(-c4ccccn4)c3C)C2=O)cc1`, for which the fluorescence intensity is 9250.

`O=C(N1CCOCC1)N(Cc1ccccc1)c1ccccn1`: the fluorescence intensity was 3710.

As for `CSCCC(c1nnnn1Cc1ccccc1)N1CCN(C/C=C/c2ccccc2)CC1` (stereo unspecified), the fluorescence intensity is 6070.

As for `CCCCC(CC)C(=O)Nc1ccc(Cl)cn1` (stereo unspecified), the fluorescence intensity was 21400 (active).

On to `CCOc1ccc(C(=O)NCCCN2CCCC2=O)cc1`, for which the fluorescence intensity was 3040.

Regarding `Cc1ccccc1C1=NC(C(F)(F)F)(C(F)(F)F)c2c(n(-c3ccc(F)cc3)c(=O)[nH]c2=O)N1`, the fluorescence intensity was 10500.

For the compound `O=C(CN1CCN(C/C=C/c2ccccc2)CC1)Nc1ccc(F)cc1F`, the fluorescence intensity was 4560.

On to `Cc1cc(C)c2nc(N(CCN(C)C)C(=O)/C=C/c3cccs3)sc2c1`, for which the fluorescence intensity was 4460.

Turning to `CN(C)CCN(Cc1ccccc1)S(=O)(=O)c1csc(C(N)=O)c1`, the fluorescence intensity was 5470.

In the case of `Cc1ccc(NC(=O)C(C)Sc2nnc(C3CC3)n2C2CC2)cc1S(=O)(=O)N1CCOCC1` (stereo unspecified), the fluorescence intensity was 3820.

On to `COc1ccc(OCc2ccc(-c3nc4ccccc4c(=O)n3N)o2)cc1`, for which the fluorescence intensity was 2450.

For `CCOC(=O)N1CCN(C(=O)COc2ccc3oc4c(c3c2)CCCC4)CC1`, the fluorescence intensity is 4590.

As for `CCOCC(=O)NCc1ccc2c(c1)cc(C)n2C`, the fluorescence intensity was 4110.

For the compound `CC/S(CC1CC1(Cl)Cl)=N\S(=O)(=O)c1ccc(C)cc1` (stereo unspecified), the fluorescence intensity is 19500 (active).

With `O=C(Nc1sc2c(c1-c1nc3ccccc3[nH]1)CCCC2)C1CC1`, the fluorescence intensity was 3170.

In the case of `CCOC(=O)C1CCN(C(=O)/C=C/c2cc(OC)c(OC)c(OC)c2)CC1`, the fluorescence intensity is 2640.

Turning to `CN1CCN(c2ccc([N+](=O)[O-])c(Sc3nc4ccccc4[nH]3)c2)CC1`, the fluorescence intensity is 16500 (active).

For the compound `CCC(C(=O)N1CCN(S(=O)(=O)c2sc(C(=O)O)c(C)c2C(=O)O)CC1)c1ccccc1` (stereo unspecified), the fluorescence intensity was 9090.

Turning to `O=C(C1CC(=O)N(C2CCCCC2)C1)N1CCN(c2ccccc2)CC1` (stereo unspecified), the fluorescence intensity was 5000.

On to `O=C(c1ccc(Cl)cc1)c1ccc(OCC(O)CN2CCCCC2)cc1` (stereo unspecified), for which the fluorescence intensity is 4210.

In the case of `N#Cc1ccccc1NC(=O)c1ccc2c(c1)OCO2`, the fluorescence intensity was 3490.

Turning to `Cn1c(CC(=O)Nc2ccc(F)cc2)nnc1SCC(=O)NC1CCCCC1`, the fluorescence intensity was 3940.

Turning to `C=CCSc1nnc(Cn2c(=O)sc3ccccc32)n1C`, the fluorescence intensity is 5480.

Take `CN1CC(c2ccccc2)C2(COc3ccccc3C2=O)C12C(=O)Nc1ccccc12` (stereo unspecified): the fluorescence intensity was 16700 (active).

Regarding `CCOc1ccc2nc(Cl)c(C3CC(c4ccccc4)=NN3C(=O)c3cccs3)cc2c1` (stereo unspecified), the fluorescence intensity was 2410.

In the case of `Cc1ccc(C)c(S(=O)(=O)N2CCN(c3ncnc4sccc34)CC2)c1`, the fluorescence intensity is 3890.

As for `CC1CCC(NS(=O)(=O)c2ccc3c(c2)CC(=O)N3)CC1` (stereo unspecified), the fluorescence intensity is 6000.

Turning to `Cc1ccc(CN2CCN(c3ccccc3Cl)CC2)o1`, the fluorescence intensity was 3970.

In the case of `O=S(=O)(NC1CC2CCC1C2)c1ccc(Cl)cc1` (stereo unspecified), the fluorescence intensity is 3140.

On to `CC12CN3CC(C)(CN(C1)C3c1cccs1)C2` (stereo unspecified), for which the fluorescence intensity is 8490.

On to `O=C(CSc1nnc2scc(-c3ccc(F)cc3)n12)NCc1ccco1`, for which the fluorescence intensity was 7830.

Regarding `COc1ccc(-c2csc(N3CCN(Cc4ccc5c(c4)OCO5)CC3)n2)cc1`, the fluorescence intensity was 23000 (active).

With `COCCNC(=O)c1ccc(S(=O)(=O)c2ccc(Cl)cc2)c(NC(C)=O)c1`, the fluorescence intensity was 3030.

With `CCCCCc1c(-c2ccc(OC)c(OC)c2)ncn1CCc1ccccc1OC`, the fluorescence intensity is 6300.

As to `CCOc1ccc(NC(=O)Nc2ccc(N(C)C(C)=O)cc2)cc1`, the fluorescence intensity was 4350.

Take `CCCCC[C@H](C)N1C[C@@H](COCc2ccccc2)Oc2cc(N3CC[C@@H](N(C)C)C3)ccc2S1(=O)=O`: the fluorescence intensity was 5700.

For `CCOC(=O)C1=C(CN2CCc3ccccc32)NC(=O)NC1c1cccc([N+](=O)[O-])c1` (stereo unspecified), the fluorescence intensity is 15000.

Regarding `COc1ccc(NC(=O)CCCN2C(=O)C(c3ccccc3)Oc3cccnc32)cc1` (stereo unspecified), the fluorescence intensity was 5260.

Turning to `O=C(Nc1cccc(C(=O)N2CCCC2)c1)c1ccccc1`, the fluorescence intensity was 23500 (active).

Consider `Cc1ccc2sc(N(CCN(C)C)C(=O)/C=C/c3cccs3)nc2c1C`, for which the fluorescence intensity is 4390.

Turning to `COc1cc(/C=C/CNC[C@H]2O[C@@H](n3cnc(C(N)=O)n3)[C@H](O)[C@@H]2O)ccc1O`, the fluorescence intensity is 3180.

As to `O=C(CP(=O)(c1ccccc1)c1ccccc1)N1CCOCC1`, the fluorescence intensity was 4810.

As to `CC(=O)N1CCN(Cc2cc(=O)oc3cc(C)ccc23)CC1`, the fluorescence intensity was 5400.

As for `O=C(CSc1nnc(-c2ccncc2)n1C1CCCCC1)Nc1ccccc1`, the fluorescence intensity was 20700 (active).

Turning to `CCOC(=O)c1cc(NC(=O)c2cccnc2)cc(C(=O)OCC)c1`, the fluorescence intensity was 24800 (active).
